Pf Dd2 growth = inhibitors of Plasmodium falciparum Dd2 growth; 120,000 compounds, 4.3% hits; P. falciparum Dd2 growth, SYBR Green, 72 h; Potency, µM (top dose mostly 28.9 µM), for the others: at the top dose activity, negative = inhibition, actives largely listed as inhibitors; active means well fitted inhibition curve with a large enough effect;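 further: plate controls were DMSO vehicle for no effect and reference drug for full effect; nearly all actives have a fitted effect of over 65% in size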
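Readout: SYBR Green fluorescence, 485 nm excitation, 535 nm emission, after ~16 h lysis at 37C. Before that, Dd2-infected red cells (2.5% hematocrit) grew 72 h with compound, 29 uM top final concentration.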
Active calls of the source: *; i = inactive; ! = a repeat was not active; [ ] = remark or other dose. The sample as a whole holds a higher share of hits than the screen did. Potency means the concentration at half of the fitted maximal effect.

SMILES	Pf Dd2 growth
CCc1cccc(OCC(=O)c2ccc3c(c2)N(CC(=O)NCCCOC)C(=O)CO3)c1	i
CC(C)NC(=O)N1CCC[C@@H](O)[C@H](NC(=O)c2ccc(OCCN3CCOCC3)cc2)C1	i
CSCC(=O)N[C@H]1CCN2C(=O)c3ccc(Cl)cc3NC(=O)[C@@H]2C1	21%[44.1 µM]
Cc1noc(C)c1NC(=O)N[C@@H]1CCC[C@@H](C(=O)N2CCN(C)CC2)CC(=O)N(C)C1	3%[44.1 µM]
CCOc1ccccc1C(=O)NCC(c1cccs1)S(=O)(=O)c1ccc(F)c(C)c1 (stereo not drawn)	20%
Cc1ccccc1CN1C[C@@H](CO)[C@H](c2nc(-c3ccncc3)no2)C1	-20%
O=C([C@H]1O[C@H](CCN2CCC(CO)CC2)CC[C@@H]1O)N1CCN(c2ccccc2)CC1	i
COc1ccc(-c2noc(CSc3nnc(-c4ccncc4)n3-c3ccccc3)n2)cc1	-7%
COc1ccc(Nc2oc(-c3ccc(COc4ccccc4)o3)nc2C#N)cc1	-5%
O=C(N[C@H]1C[C@@H](CO)N(CCc2ccccc2)C1)c1cccnc1	i
COc1ccc(-c2noc(-c3cccn3CC(=O)Nc3ccc(F)c(F)c3)n2)cc1F	2.8µM*
CCN1CCN(c2ncc3c(n2)CCN(Cc2cc(Br)cs2)C3)CC1	13µM*
O=C1CC2(CCN(CC3CC3)CC2)Oc2ccccc2N1	-14%[44.1 µM]
CCOc1ccccc1C(=O)N1CCN(c2cc(-c3cccs3)[nH]n2)CC1	i
COCCNC(=O)[C@@H]1C[C@@H](O)CN1C1CCN(C(=O)c2nn(C)c3ccccc23)CC1	-10%
COc1ccc(CN2CC3(CCN(C(=O)Nc4cccc(C)c4)CC3)C2=O)cc1	-20%
COc1ccccc1CC(=O)Nc1ccc2nc(N3CCC(C)CC3)cc(C)c2c1	3%
O=C(C1CC1)N1CCCC1c1nc(C2CCOCC2)no1 (stereo not drawn)	-7%
COc1ccc(OC)c(S(=O)(=O)N2CCC(Oc3ccccc3-c3nc(C)no3)C2)c1 (stereo not drawn)	-11%
COc1ccc(Br)cc1CNC(=O)c1cc2c(=O)n(C)c3ccccc3c2s1	25%
CC1CCN(CC2CCCCCN2)CC1 (stereo not drawn)	14%
Cc1cc(OC2CN([S+](=O)([O-])c3ccc(C(F)(F)F)cc3)C2)ccc1F	-7%
Cc1cc(C)cc(N2CCC(NC(=O)c3cc(F)cc(F)c3)C2=O)c1 (stereo not drawn)	i
COC(=O)c1ccc([C@@H]2Nc3c(OC)ccc(C)c3[C@@H]3C=CC[C@@H]32)cc1	3.2µM*
c1cncc(-c2ccnc(NCCCn3nccc3C3CC3)n2)c1	-28%
SMILES	Pf Dd2 growth
COc1ccc(NC(=O)Cn2nc3n(c2=O)CCCC3)cc1	15%
COCCOCC(=O)N1CCCCCNC(=O)[C@@H]2CCC[C@@H]21	6%
CC1CCCN(Cc2c(O)ccc3c(=O)c(-c4ccccc4Cl)c(C(F)(F)F)oc23)C1 (stereo not drawn)	0.89µM*
CS(=O)(=O)N1CC2(CCN(C(=O)CCC(=O)O)CC2)Cc2ccccc21	14%
CNC(=O)[C@H]1C[C@H](Oc2ccccc2)CN1S(=O)(=O)Cc1ccccc1	9%
CCCN1CCC2(CCN(C(=O)c3ccc(C)cc3)CC2)Oc2ccccc21	-2%
CC1CCN(S(=O)(=O)c2ccc3c(c2)oc(=O)n3CC(=O)NC(C)c2ccccc2)CC1 (stereo not drawn)	11µM*
CC1(CCC(=O)N2CCCC2C(=O)Nc2ccccc2Oc2cccnc2)CC1 (stereo not drawn)	-14%
COc1ccc(C(=O)N2CCC3(CC2)COc2ccccc2[S+](=O)([O-])N3)cc1	0%
CC(C)(CO)CNC(=O)c1cnc2c(c1)N([S+](=O)([O-])c1cccnc1)CCC2	2%[44.1 µM]
COc1cc(-c2noc(CN3CCN(c4ccccc4)CC3)n2)cc(OC)c1OC	14%
CN(Cc1nc(-c2ccncc2)no1)C(=O)C1CNCCO1 (stereo not drawn)	-8%
COc1ccc2[nH]c3c(c2c1)CCNC31CCN(C(=O)c2sc(C)nc2C)CC1	-1%
COc1cccc(NC(=O)NC[C@@H]2C=C(C)[C@H](CC(=O)N3CCOCC3)C[C@H]2C(C)C)c1	-20%
COc1ccc(NC(=O)C2Cn3cccc3C(=O)N2C)cc1 (stereo not drawn)	-18%
CC1CCC2(CC1)NC(=O)N(CC(=O)Nc1cc(F)cc(F)c1)C2=O (stereo not drawn)	i
COCCOc1ccc(C(=O)N[C@@H]2CN(C(=O)NCc3ccccc3)CCC[C@H]2O)cc1	17%
CNC(=O)CCC[C@@H]1[C@H]2CCCN3CCC[C@@H](CN1C(=O)C1CCCCC1)[C@@H]23	-11%
Cc1oc2ccc(O)c(CN3CCN(Cc4ccccc4)CC3)c2c1C(=O)Nc1cccc(Cl)c1C	0.56µM*
O=C(CCC1CCN(c2cc(NC3CC3)ncn2)CC1)NCC1CC1	-25%
CCOc1ccc(NC(=O)C2CCN(c3nnc(C)c4c(C)n(-c5ccccc5)nc34)CC2)cc1	4%
CCOC(=O)N1CCc2c(sc3c2c(=O)n(Cc2ccccc2)c(=O)n3Cc2ccc(C)cc2)C1	2.5µM*
Cc1cc(C(=O)N(CCC(=O)NCc2ccccc2)CCC(C)C)c(C)o1	-15%
COC(=O)c1c(-c2ccc(Cl)cc2)noc1N1CCN(c2cccc(C)c2C)CC1	4.5µM*
COc1ccccc1CNC(=O)c1ccc2c(c1)N(C)C1CCCCN1C2=O (stereo not drawn)	i
SMILES	Pf Dd2 growth
O=C(CCn1ccn2nc3c(c2c1=O)CCCC3)NCCc1cccs1	i
CCOc1ccc(NC(=O)Cn2c(=O)n(CC3CCC(C(=O)NCCc4ccccc4)CC3)c(=O)c3ccccc32)cc1 (stereo not drawn)	-10%
COc1ccc(CN2C(=O)[C@@H]3C[C@@H](CN3C3CCN(C)CC3)Oc3ccccc32)cc1	10µM*
Cc1cc(C)c(S(=O)(=O)NCCn2c(C)cnc2C2CC2)c(C)c1	11µM*
O=S(=O)(c1ccccc1Cl)N1CCCC(CO)(Cc2cccc(Cl)c2)C1 (stereo not drawn)	-21%
O=C(c1ccc(Br)o1)N1CC2CC(C1)[C@H]1CCCC(=O)N1C2 (stereo partly drawn)	10%
CC(C)n1nc(OC(C)(C)C(=O)NC2CCOCC2)c2cc(CN3CCOCC3)ccc21	-3%
Cc1ccccc1CNC(=O)C1CCN(c2nnc(C)c3c(C)n(-c4ccccc4)nc23)CC1	i
O=C(CC1COCCN1)N1CCC2(CCC(=O)N(CCCn3ccnc3)C2)CC1 (stereo not drawn)	-4%
COc1ccc(Cl)cc1NC(=O)c1c(NCc2cccnc2)sc2c1CCCC2	11µM*
O=C(Cc1ccccc1Cl)N1CCC[C@H]1c1nc(-c2ccccc2)no1	-17%
CNC(=O)Cn1nc(C2CCN(C(=O)c3ccc(F)cc3)CC2)c2c1CCOC2	17%[5.79 µM]
CN(C)S(=O)(=O)N1CCN(C(=O)Cn2nc3c(cc2=O)CCCC3)CC1	6%
COc1ccc(-c2cc3ccc(O)c(CN4CCCC4)c3oc2=O)cc1	5.6µM*
COCCCNC(=O)c1sc2nc(C)c(C(=O)Nc3ccc(Cl)cc3)c(-c3ccc(Br)cc3)c2c1N	-9%
CN(C)c1ccc(CNC(=O)Cn2c(-c3cccs3)cc3cc(Cl)ccc32)cc1	-6%
